Assays:
Assay type in all cases: functional
[1] = biological target: Solute carrier family 2, facilitated glucose transporter member 1 (Homo sapiens) (UniProt P11166); test: ST_JUDE_LEISH: Cytotoxicity at 2uM final concentration against transgenic Leishmania Mexicana promastigotes LmGLUT1 that are glucose transport deficient and complemented with the human glucose transporter GLUT1. Activity is measured by DNA content using SYBR green in vitro
[2] = biological target: Hexose transporter 1 (Plasmodium falciparum) (UniProt O97467); test: ST_JUDE_LEISH: Cytotoxicity at 2uM final concentration against transgenic Leishmania Mexicana promastigotes LmPfHT that are glucose transport deficient and complemented with the Plasmodium falciparum hexose transporter. Activity is measured by DNA content using SYBR green in vitro
[3] = biological target: Glucose transporter (Leishmania mexicana) (UniProt O61059); test: ST_JUDE_LEISH: Cytotoxicity at 2uM final concentration against transgenic Leishmania Mexicana promastigotes LmGT2 that are glucose transport deficient and complemented with the L. Mexicana glucose transporter 2. Activity is measured by DNA content using SYBR green in vitro

Chain of Solute carrier family 2, facilitated glucose transporter member 1 (Homo sapiens) (P11166 whole entry): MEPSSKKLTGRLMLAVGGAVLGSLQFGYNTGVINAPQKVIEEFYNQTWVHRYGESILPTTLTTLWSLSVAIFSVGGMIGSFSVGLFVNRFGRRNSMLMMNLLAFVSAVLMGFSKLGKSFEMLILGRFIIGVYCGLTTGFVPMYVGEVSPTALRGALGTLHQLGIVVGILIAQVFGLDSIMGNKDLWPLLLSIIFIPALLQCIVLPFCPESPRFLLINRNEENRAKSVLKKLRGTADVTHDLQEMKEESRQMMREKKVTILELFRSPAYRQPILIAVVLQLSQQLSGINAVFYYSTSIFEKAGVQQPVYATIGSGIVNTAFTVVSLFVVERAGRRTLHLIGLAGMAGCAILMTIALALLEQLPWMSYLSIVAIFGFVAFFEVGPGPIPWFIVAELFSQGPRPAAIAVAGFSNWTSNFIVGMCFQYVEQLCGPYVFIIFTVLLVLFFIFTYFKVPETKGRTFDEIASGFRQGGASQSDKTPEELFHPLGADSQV

Structure (SMILES)	inhibition [1] [%]	inhibition [2] [%]	inhibition [3] [%]
OC1CCCN(Cc2ccc(-c3ccc(-c4nc5cc(F)ccc5[nH]4)cc3)cc2)C1 (stereo unspecified)	9.06	8.43	6.49
COC(=O)c1ccc(C(=O)NCCCCN2CCC(c3ccc4c(c3OC)CCCC4)CC2)cc1-c1ccc(C(F)(F)F)cc1	2.23	1.47	2.29
CC(C)Cc1cnc2nc(N)nc(N)c2c1	1.42	2.76	1.4
NC1CCN(Cc2ccc(-c3cccc(-c4nc5cc(F)ccc5[nH]4)c3)cc2)C1 (stereo unspecified)	16.9	14.7	12.8
CCn1cc(C(=O)O)c(=O)c2cc(F)c(N3CCN(S(=O)(=O)c4ccc(N)cc4)CC3)cc21	0.77	0.41	-4
N#Cc1cccc(C(=O)Nc2ccc(-c3cccc(CN4CCC(O)CC4)c3)cc2)c1	0.21	0.35	-0.04
CCc1cn2c3c(cc(C(=O)N[C@@H](Cc4ccccc4)[C@H](O)CNC(C)(C)CCCC(C)C)cc13)N(C)S(=O)(=O)C2	2.45	2.22	0.85
Brc1ccc(Nc2nc(NCc3ccccc3)c3ccccc3n2)cc1	22.6	16.5	6.03
CN(Cc1ccccc1)C1CCCN(c2cc(NC(=O)c3cccs3)ccn2)C1 (stereo unspecified)	0.77	-0.06	0.5
CCOC(=O)c1ccc(N=C2SC(=Cc3cc(Br)ccc3O)C(=O)N2C)cc1	3.33	1.81	3.81
O=c1cc(NCCCNCc2ccc(C(F)(F)F)cc2F)[nH]c2ccccc12	2.19	0.29	-0.34
CC(C)C[C@H](NC(=O)c1ccc(OCCN2CCOCC2)cc1)C(=O)N[C@H](/C=N/N1CC(=O)NC1=O)CCc1ccccc1	3.3	4.15	2.88
COc1ccc2nccc([C@@H](O)CN3CCC(NCc4cc5ccccc5nc4O)CC3)c2c1	1.8	1.94	2
COc1ccc(C2CCN(CCCNC(=O)c3ccc(NC(=O)c4ccc(Cl)cc4)cc3)CC2)c(OC)c1	3.85	4.23	3.54
CCN(CC)CCN(Cc1ccc(-c2ccc(C(F)(F)F)cc2)cc1)C(=O)c1ccc(-c2ccc(C#N)cc2)cc1	2.48	0.49	2.37
CCNC(=O)c1ccc2c(c1)c(C)c(C)n2Cc1ccc(F)cc1	0.6	-0.64	1.15
CC(C)c1cc2c(ccc3nc(N)nc(N)c32)[nH]1	9.81	31	8.49
Cc1cccc(-c2cc3cc(Nc4ccnc5cc(-c6nccs6)ccc45)ccc3[nH]2)c1	1.71	-0.37	1.12
Nc1nccc2ccc(-c3cccc(OCc4ccccc4)c3)cc12	1.85	2.5	-2.03
CN(C)CCN(C)Cc1ccc(-c2ccc(NC(=O)c3ccc(Cl)cc3)cc2)cc1	21.2	11.3	7.17
N#Cc1cccc(CN2CCCN(Cc3cccc(C(=O)Nc4ccc(Cl)cc4)c3)CC2)c1	0.81	0.19	0.64
COc1cc(N)c(Cl)cc1C(=O)NC1CCC(NCC2CCCCC2)CC1 (stereo unspecified)	2	1.99	1.15
COc1ccc2nccc([C@@H](O)CN3CCC(NCc4cc5cccc(OCc6ccccc6)c5[nH]4)CC3)c2c1	1.7	0.05	2.01
Cc1ccccc1CNc1ccc2nc(N)nc(N)c2c1	1.01	2.12	-0.21

Structure (SMILES)	inhibition [1] [%]	inhibition [2] [%]	inhibition [3] [%]
CCNc1c2ccc(Cl)cc2nc2ccc(OC)cc12	2.46	4.37	1.15
Cc1cc(Br)cnc1CCCCNC1=NC(=O)CN1C	0.57	-0.02	0.12
COc1ccc(S(=O)(=O)NC2CCN(c3ccnc4cc(Cl)ccc34)C2)cc1 (stereo unspecified)	4.03	1.1	0.63
O=C(Nc1ccc(OC2CCN(Cc3ccc(F)cc3)C2)c(Cl)c1)c1ccco1 (stereo unspecified)	3.67	3.44	3.01
Cc1ccc(C(=O)NC2CCN(CCNC(=O)Nc3cc(C)nc4ccccc34)CC2)cc1	-1.56	0.53	-1.45
CC(=O)N/N=C/[C@H](CCc1ccccc1)NC(=O)[C@H](CC(C)C)NC(=O)c1cccc(OCCN2CCOCC2)c1	6.39	8.07	5.79
O=C(NCc1cccc2ccccc12)c1ccc(CNC2CCN(Cc3ccccc3)CC2)cc1	1.65	2.12	4.22
Nc1ccc(-c2nc3cc(Cc4ccc5[nH]c(-c6ccc(N)cc6)nc5c4)ccc3[nH]2)cc1	0.06	-2.2	-2.11
CSc1cccc(NC(=O)Nc2ccc(I)c(OCCN(C)C)c2)c1	4.88	4.31	3.56
COc1c(C2CCN(CCN3CCC(NC(=O)c4ccc(-c5ccc(C(F)(F)F)cc5)cc4)CC3)CC2)ccc2c1CCCC2	0.78	1.26	0.67
COc1ccc2[nH]ccc(=NN=Cc3cccnc3)c2c1	1.08	-2.41	1.2
NC1=NC(c2ccccc2)(c2ccccc2)C(=O)N1CCCCc1ccccn1	-0.54	-0.95	-2.5
O=C(NCCCCCN1CCC(c2c[nH]c3ccccc23)CC1)Nc1cccc(C(F)(F)F)c1	-1.78	-2.05	-2.66
CCCC(C)Nc1nc(C)cc(N[C@@H](Cc2ccccc2)C(=O)Nc2ccccc2)n1 (stereo partly specified)	2.98	3.18	0.41
Cc1cc(=NN=CC=Cc2ccccc2)c2cc(F)ccc2[nH]1	0.37	0.85	0.04
COc1cc(C(=O)N2CCC(CCN3CCC4(CC3)CN(S(C)(=O)=O)c3ccccc34)CC2Cc2ccc(Cl)c(Cl)c2)cc(OC)c1OC (stereo unspecified)	3.23	4.25	3.27
Cc1noc(-c2ccccc2)c1CN1CCCC2(CC(C(=O)NCc3cccc(F)c3F)=NO2)C1 (stereo unspecified)	0.11	-0.09	-0.8
O=C1CCCN1CCCNCc1cccc(-c2cccc(-c3nc4cc(F)ccc4[nH]3)c2)c1	0.85	1.31	0.04
O=C(CSc1nc2ccccc2c(=O)n1C1CC1)Nc1cc(C(F)(F)F)ccc1Cl	-0.03	-2.91	2.43
Cc1cc(N2CCN(C)CC2)nc2ccc(NC(=O)Cc3cccc(C(F)(F)F)c3)cc12	2.34	1.8	5.56
O=C(NCC1CCCCC1)c1cc(=O)c2ccccc2o1	8.02	10.2	11.7
CCC(CC)CN1C(=O)C(c2ccccc2)(c2ccccc2)N=C1N	6.55	5.61	6.88
O=C(Nc1cc(C(F)(F)F)cc(C(F)(F)F)c1)Nc1ccc(Cl)c(Cl)c1	0.47	1.04	1.22

Source: ChEMBL document CHEMBL3433997, “St. Jude Leishmania screening dataset” (2016)
